Results published in PubChem BioAssay.

Tested on: Chordin-like protein 2 (CHRDL2)
Assay: compounds binding chordin-like 2 – biochemical, small-molecule microarray, 635 nm fluorescence, primary screen (AID 1126);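 further: printed compound slides probed with Chrdl2 protein at 4 µg/mL for 1 h at 4 C; score merges 667 nm emission intensity with signal to noise over three replicate slides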
Settings: fluorescence 635 nm, higher = more signal

Compound | composite z-score
CO[C@H]1COC(=O)[C@H](CCSC)NC(=O)CC=C[C@@H](C)COC(=O)[C@@H](OCc2ccccc2)C=C[C@@H]1C | 1.51
CCC(=O)[C@]12O[C@@]3([C@@H]4C(=O)OCC[C@@H]41)N(Cc1ccccc1)C(C)=C(C(=O)OC)[C@@H](c1ccccc1)N3C2=O | -0.334
COC(=O)[C@@]1(Cc2ccc(OC)cc2)[C@H]2c3cc(C(=O)N(C)C)n(CCc4ccc(OC)c(Br)c4)c3C[C@H]2CN1C(=O)c1ccccc1 | -1.11
C#CCCCON=C1C[C@@H](O)[C@@H](O)[C@@H]2[C@@H]3C(=O)N(Cc4ccc5c(c4)OCO5)C(=O)[C@@H]3CC[C@H]12 | 0.558
COC(=O)c1c(CC[C@@H](CO)NC(=O)N[C@H](Cn2cc(-c3cncn3C)nn2)C(C)C)oc(C(C)=O)c1C(=O)OC | 0.0779
CCOC(=O)C1=CC[C@@H](c2ccc(-c3ccc(OCc4ccccc4)cc3)c(OC)c2)N(S(=O)(=O)c2ccc(C)cc2)[C@H]1c1ccccc1 | 0.0693

Target: Concanavalin-A (Canavalia ensiformis) (UniProt P02866)
Sequence (P02866 whole entry, looked up): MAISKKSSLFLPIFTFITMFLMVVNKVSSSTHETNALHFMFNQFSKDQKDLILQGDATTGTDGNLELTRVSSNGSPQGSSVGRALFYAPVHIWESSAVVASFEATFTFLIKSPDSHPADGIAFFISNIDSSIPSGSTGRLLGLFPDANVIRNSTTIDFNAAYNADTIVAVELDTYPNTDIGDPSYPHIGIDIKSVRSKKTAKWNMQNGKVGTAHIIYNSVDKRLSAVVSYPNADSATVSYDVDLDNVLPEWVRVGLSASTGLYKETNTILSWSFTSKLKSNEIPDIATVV
Assay: compounds binding concanavalin A lectin – biochemical, small-molecule microarray, Alexa647 label, 635 nm, artefact control for SMM control protein annotation, primary screen (AID 1127);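 further: z combines 667 nm emission intensity with signal-to-noise across three replicate slides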
Settings: ConA-A647 binding fluorescence, higher = more signal

Compound | composite z-score
Cc1ccc(S[C@]2(C(=O)NCCCN(C)C)CC(=O)N(C3CCCCC3)[C@@H]2c2ccc(CO)cc2I)cc1 | -1.49
O=C1C2C=CC(C(O)C#Cc3ccccc3)N(Nc3ccccc3)C2C(=O)N1c1ccccc1 (configuration not stated) | -0.414
O=C1NC(=O)C2C1C=CC(C(O)C=Cc1ccc([N+](=O)[O-])cc1)N2Nc1ccccn1 (configuration not stated) | 0.367
Cc1ccc(S(=O)(=O)N[C@H]2COC(=O)CC=C[C@H](C)COC(=O)N[C@@H](C)C(=O)CC=C[C@@H]2C)cc1 | 0.152
Cc1ccc(N2C(=O)c3ccccc3[C@](C)(C(=O)NCC(C)C)[C@@H]2c2ccc(CO)cc2)nc1 | -1.92
O=C1C2C=CC(C(O)c3ccccc3)N(n3cnnc3)C2C(=O)N1Cc1ccccc1 (configuration not stated) | 0.161
COc1cc([C@@H]2N[C@H](C(=O)O)Cc3c2[nH]c2ccccc32)cc(OC)c1OC | 0.245
C=CCNC(=O)[C@H]1[C@@H]2C(=O)O[C@@H](c3ccccc3)[C@@H](c3ccccc3)N2[C@@H](c2ccc(O)cc2)[C@]12C(=O)Nc1ccc(C#CCNC(N)=O)cc12 | -0.649
CCC#CCN(Cc1ccccc1Br)[C@H](/C=C/c1ccccc1)[C@@H](O)Cc1ccccc1 | -0.779
CCCC=C(CCC)[C@@H](NC(=O)c1ccccc1)c1ccccc1 | -0.604
CO[C@H]1O[C@H](CO)[C@@H](OC(=O)CCc2ccccc2)[C@@H]2OC(=O)[C@H](Cc3cccc(Br)c3)C/C=C/C[C@@H](Cc3cccc(Br)c3)C(=O)O[C@@H]12 | 0.014
C=CCC(OC(C)=O)[C@@H]1[C@@H](N(Cc2cccc3ccccc23)C(=O)c2ccc(C)cc2)c2cc(OCCCO)ccc2N1C(=O)c1ccc(-c2ccccc2)cc1 (some centres not stated) | -0.227
Cc1ccc(N2C(=O)c3ccccc3[C@](C)(C(=O)O)[C@@H]2c2ccc(CO)cc2)nc1 | -1.14
C[C@@H]1CC[C@H]2C(=O)N3[C@@H](CC[C@@H](C)[C@@H]3c3cccc(N4CCOCC4)c3)C(=O)N2[C@H]1c1cccc(N2CCOCC2)c1 | 1.04
Cc1ccc(S[C@]2(C(=O)NCCN3CCOCC3)CC(=O)N(C3Cc4ccccc4C3)[C@@H]2c2ccc(CO)cc2I)cc1 | -0.587
N#Cc1ccc(NN2C(C(O)c3ccc(I)cc3)C=CC3C(=O)N(c4ccccc4)C(=O)C32)cc1 (configuration not stated) | 1.12
CCOC(=O)[C@H]1C/C=C/C[C@H](C(=O)OCC)C(=O)O[C@H]2[C@@H](OC)O[C@H](CO)[C@@H](OC(=O)Nc3ccc(Br)cc3)[C@@H]2OC1=O | 1.09
C[C@@H]1C=CCC(=O)OC[C@H]2O[C@@H](C=C[C@@H]2O)[C@H](C)C=CCC(=O)OC[C@H]2O[C@H]1C=C[C@@H]2O | -0.343

Compound | composite z-score
CO[C@@H]1COC(=O)[C@H](C)NC(=O)CC=C[C@@H](C)[C@H](NS(=O)(=O)c2ccc(C)cc2)COC(=O)CC=C[C@@H]1C | -0.809
C=C(CCCC)/C(=C/C[C@@H](OC(=O)c1ccncc1)c1cccc(OCCO)c1)c1cc(C(=O)OC)ccc1OC | 1.11
[N-]=[N+]=NCc1ccccc1C[C@]1(C(N)=O)N=C(c2ccc(OCCCO)cc2)O[C@H]1c1ccccc1CN=[N+]=[N-] | 0.991
CCCCO[C@H]1C[C@H]2C(Br)=C[C@@]1(CO)C(=O)[C@]21CO1 | 0.153
CC(C)N1CC=CC23O[C@@H]4/C=C\CCCOC(=O)C4[C@H]2C(=O)N(CCCCCO)[C@@H]3C1=O (some centres not stated) | -1.26
CO[C@@H]1COC(=O)[C@H](C)NC(=O)CC=C[C@@H](C)[C@H](OC)COC(=O)[C@H](C)NC(=O)CC=C[C@H]1C | 0.44
CCOC(=O)C[C@H]1[C@H](OC(=O)Cc2ccc3c(c2)OCO3)[C@@H](NC(=O)c2ccc3ccccc3c2)c2cc(OCCCO)ccc2N1C(=O)Cc1ccc(OC)cc1 | 0.684
CCCN1C(=O)[C@@]2(CCS(=O)(=O)c3ccccc3)N=C(c3ccc(OCCCO)cc3)O[C@H]2c2ccccc21 | 0.892
CCCC[C@@H]1C[C@H]1[C@@H](NC(=O)c1cccs1)c1ccc(Cl)cc1 | -0.782
C[C@H]1COC(=O)[C@@H]2CCCN2C(=O)[C@@H](C)COC(=O)[C@@H]2CCCN2C1=O | -0.0254
[N-]=[N+]=NCc1ccccc1C[C@@]1(C(=O)O)N=C(c2ccc(OCCCO)cc2)O[C@@H]1c1ccccc1N=[N+]=[N-] | 0.421
O=C1C2C=CC(C(O)C(c3ccccc3)c3ccccc3)N(Nc3ccc([N+](=O)[O-])cc3)C2C(=O)N1c1ccccc1 (configuration not stated) | 1.17
CO[C@H]1COC(=O)[C@H](CCSC)NC(=O)CC=C[C@@H](C)COC(=O)[C@@H](OCc2ccccc2)C=C[C@@H]1C | -0.623
CCC(=O)[C@]12O[C@@]3([C@@H]4C(=O)OCC[C@@H]41)N(Cc1ccccc1)C(C)=C(C(=O)OC)[C@@H](c1ccccc1)N3C2=O | -1.17
COC(=O)[C@@]1(Cc2ccc(OC)cc2)[C@H]2c3cc(C(=O)N(C)C)n(CCc4ccc(OC)c(Br)c4)c3C[C@H]2CN1C(=O)c1ccccc1 | 1.2
C#CCCCON=C1C[C@@H](O)[C@@H](O)[C@@H]2[C@@H]3C(=O)N(Cc4ccc5c(c4)OCO5)C(=O)[C@@H]3CC[C@H]12 | 0.752
COC(=O)c1c(CC[C@@H](CO)NC(=O)N[C@H](Cn2cc(-c3cncn3C)nn2)C(C)C)oc(C(C)=O)c1C(=O)OC | 1.07
CCOC(=O)C1=CC[C@@H](c2ccc(-c3ccc(OCc4ccccc4)cc3)c(OC)c2)N(S(=O)(=O)c2ccc(C)cc2)[C@H]1c1ccccc1 | 1.13
